Platelet DG rel – modulates dense granule release in human platelets | human platelet-rich plasma, SFLLRN dense granule ATP release, luminescence | inhibition, %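 (compounds screened at 7.5 µM in platelet-rich plasma)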 | hit rate 0.22% among 300,000 | AID 1663;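 active = mean replicate score, as percent of positive control, at or above 50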
SENP7 inh – blocks the human protease SENP7; Q9BQF6; recombinant SENP7, Z-RLRGG-aminoluciferin luminescence, 40 min; inhibition, % at 5 µM; hit rate 1.5% among 330,000; AID 434973;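 active = inhibition above about 50% at the single test dose, limit read from the data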
SENP8 block-1 – SENP8 (human) protease inhibition | AID 602440 | inhibition, % at 20 µM | recombinant SENP8, Nedd8 substrate fluorescence | hit rate 0.64% among 360,000 | Q96LD8; in the data active = inhibition mostly above about 40%, no sharp cut-off; inactive = mostly below about 27%
SENP8 block-2 – inhibitors of human SENP8 protease | AID 2540 | purified SENP8, Z-RLRGG-aminoluciferin cleavage, luminescence | hit rate 1.2% among 330,000 | inhibition, % at 10 µM; in the data active = inhibition above about 50%
SENP6 inh – SENP6 protease inhibition; Recombinant SENP6 catalytic domain, aminoluciferin luminescence; inhibition, % at 10 µM; hit rate 1.8% among 330,000;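 active = inhibition above about 50% at the single tested dose, limit read from the data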
Target sequence (Q9GZR1 628-1112 limits assumed): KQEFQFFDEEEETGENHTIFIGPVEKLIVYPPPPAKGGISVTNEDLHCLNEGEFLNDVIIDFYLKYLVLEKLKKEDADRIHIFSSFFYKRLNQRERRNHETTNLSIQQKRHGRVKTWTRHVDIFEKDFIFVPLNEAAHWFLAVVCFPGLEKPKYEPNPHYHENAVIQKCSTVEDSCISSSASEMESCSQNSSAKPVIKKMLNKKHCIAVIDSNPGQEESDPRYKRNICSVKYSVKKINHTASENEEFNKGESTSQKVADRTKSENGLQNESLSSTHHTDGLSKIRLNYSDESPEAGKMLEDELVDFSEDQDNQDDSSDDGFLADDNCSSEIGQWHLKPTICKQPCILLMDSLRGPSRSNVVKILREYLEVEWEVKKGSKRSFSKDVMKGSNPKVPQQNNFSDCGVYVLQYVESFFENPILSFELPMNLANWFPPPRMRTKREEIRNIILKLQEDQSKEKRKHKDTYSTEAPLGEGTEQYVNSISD
SENP8 conf – confirmation of human SENP8 protease inhibitors | shares compounds with SENP7 inh | Recombinant SENP8, Z-RLRGG-aminoluciferin luminescence, 60 min | inhibition, % at 12.5 µM | hit rate 40% among 6,200;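 active = mean inhibition across replicates above about 50%, limit read from the data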
SENP6 conf – human SENP6 inhibition, confirmed. recombinant SENP6, Z-RLRGG-aminoluciferin luminescence. hit rate 58% among 6,200. inhibition, % at 12.5 µM. shares compounds with SENP7 inh
SENP7 confirm – confirmation of human SENP7 protease inhibitors | shares compounds with SENP7 inh | recombinant SENP7, Z-RLRGG-aminoluciferin luminescence, 40 min | inhibition, % at 12.5 µM | hit rate 69% among 6,200
Casp3 SENP sel – caspase-3 inhibition (SENP selectivity assay). hit rate 60% among 6,200. purified caspase-3, Z-DEVD-aminoluciferin luminescence, 60 min. inhibition, % at 12.5 µM. shares compounds with SENP7 inh;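 active = mean inhibition above about 50%, limit read from the data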
Target sequence (P42574 28-227 limits assumed): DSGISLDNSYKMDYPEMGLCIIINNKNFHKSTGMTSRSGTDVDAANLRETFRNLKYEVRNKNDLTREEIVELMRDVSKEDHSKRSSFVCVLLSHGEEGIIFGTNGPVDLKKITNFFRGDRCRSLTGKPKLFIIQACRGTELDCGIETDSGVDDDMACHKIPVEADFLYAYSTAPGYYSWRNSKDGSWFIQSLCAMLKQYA
SENP luc ctr – interferes with luciferase luminescence in SENP counter-screen. shares compounds with SENP7 inh. Pre-incubated SENP8/Z-RLRGG-aminoluciferin, luciferase luminescence interference. inhibition, % at 12.5 µM. hit rate 39% among 6,200. AID 488919;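 active = mean inhibition above about 50% when retested at one dose, limit read from the data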
Of the large screens only hits and unclear results are named; the others gave an inactive call (follow-up assays come after a bar, where shown). Shown are actives, neighbours in structure and some others; about 2.4% of the full set was active somewhere.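 The calls were made as follows, unless noted: active = mean inhibition above about 50% in the one-dose retest (limit read from the data); inactive = the rest.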

CCOC(=O)Nc1ccc2c(c1)N(C(=O)CN(CC)CC)c1ccccc1CC2	none
O=C(Nc1cccc([N+](=O)[O-])c1)c1ccc([N+](=O)[O-])o1	none (no result: Platelet DG rel, SENP7 inh, SENP8 block-2, SENP6 inh)
Fc1ccccc1C1c2cccn2CCN1C(=S)Nc1ccc(Br)cc1 (configuration not stated)	none
O=C(O)CCn1nnc(-c2cccs2)n1	none
O=C(NCCCCc1ccccc1)c1cccc(NC(=O)C2CC2)c1	none (no result: Platelet DG rel, SENP7 inh, SENP8 block-2, SENP6 inh)
CSc1cccc(NC(=O)/C=C/c2ccccc2)c1	SENP6 inh 51 | SENP8 conf 57 | SENP6 conf 54 | SENP7 confirm 81 | Casp3 SENP sel inactive | SENP luc ctr 65
CN=CC1=C(O)c2ccccc2C1=O	none
COCCCNC(=O)CC1C[C@H](C(=O)N2CCCCC2)[C@@]2(CCc3ccccc3)c3[nH]c4ccc(OC)cc4c3CCN2C1=O (some centres not stated)	none (no result: Platelet DG rel, SENP8 block-2, SENP6 inh)
Cc1oc2ccc(OCc3ccc(F)cc3)cc2c1C(=O)O	SENP6 inh 55 | SENP8 conf inactive | SENP6 conf inactive | SENP7 confirm 73 | Casp3 SENP sel 62 | SENP luc ctr 61
O=[N+]([O-])c1ccc(C=Nc2cccc3ccccc23)s1	SENP6 inh 58 | SENP8 conf inactive | SENP6 conf inactive | SENP7 confirm inactive | Casp3 SENP sel inactive | SENP luc ctr inactive
Cc1nnc(SCC(=O)Nc2cccc(S(=O)(=O)NC3=NCCCCC3)c2)n1Cc1ccccc1	none
CCOC(=O)c1csc(-c2sccc2Br)n1	SENP7 inh 97.9, SENP8 block-2 94.2, SENP6 inh 94.5 | SENP8 conf 96.4 | SENP6 conf 97.6 | SENP7 confirm 102.3 | Casp3 SENP sel 96.8 | SENP luc ctr 92.9
COc1cccc(CNC(=O)CCC2CCCN(C(=O)c3cc4ccccc4o3)C2)c1 (configuration not stated)	SENP7 inh 52, SENP8 block-2 54 | SENP8 conf inactive | SENP6 conf 62 | SENP7 confirm 89 | Casp3 SENP sel 76 | SENP luc ctr 59
Cc1ccc(Nc2n[nH]c(C)c2[N+](=O)[O-])cc1	none
CS/C(Nc1cc(Cl)ccc1Cl)=C(/C#N)C(=O)c1ccco1	SENP7 inh 89, SENP8 block-2 94, SENP6 inh 97 | SENP8 conf 92 | SENP6 conf 94 | SENP7 confirm 98 | Casp3 SENP sel 91 | SENP luc ctr 97
O=c1cc(-c2ccc3c(c2)OCO3)oc2ccccc12	SENP7 inh 77 | SENP8 conf inactive | SENP6 conf inactive | SENP7 confirm inactive | Casp3 SENP sel inactive | SENP luc ctr inactive
CCOC(=O)N1CCN(CC(=O)Nc2sc(CC)cc2C(=O)c2ccc(OC)cc2)CC1	none
O=S(=O)(Nc1ccc(-c2nc3cccnc3s2)cc1)c1ccc(Cl)s1	SENP6 inh 58 | SENP8 conf inactive | SENP6 conf inactive | SENP7 confirm 54 | Casp3 SENP sel inactive | SENP luc ctr inactive
COc1ncccc1C(=O)N1CCCC(C(=O)c2cc(F)ccc2F)C1 (configuration not stated)	none
COc1cc(SC)ccc1C(=O)Nc1ccc2ncccc2c1	SENP7 inh 88.4, SENP8 block-2 88.4, SENP6 inh 93.8 | SENP8 conf inactive | SENP6 conf 77.1 | SENP7 confirm 95.3 | Casp3 SENP sel 67.7 | SENP luc ctr inactive
CC1=C(Nc2ccc(C(=O)O)cc2)C(=O)c2ccccc2C1=O	none
Cc1cc(NS(=O)(=O)c2ccc(NC(=O)c3cnc4scc(C)n4c3=O)cc2)nc(C)n1	none
O=c1oc2cc(O)ccc2cc1-c1ccccc1	SENP7 inh 88.1, SENP8 block-2 91.0, SENP6 inh 90.3 | SENP8 conf 94.0 | SENP6 conf 93.7 | SENP7 confirm 99.3 | Casp3 SENP sel 91.9 | SENP luc ctr 92.1
COc1ccc(/C=C2\SC(=S)N(CCC(=O)N3CCCCC3)C2=O)cc1	none
O=[N+]([O-])c1ccc(O)c(/C=N/Nc2ncnc3c2cnn3-c2ccccc2)c1	SENP7 inh 93, SENP8 block-2 93, SENP6 inh 90 | SENP8 conf 87 | SENP6 conf 91 | SENP7 confirm 100 | Casp3 SENP sel inactive | SENP luc ctr inactive
COC(=O)[C@@H](Cc1c[nH]c2ccccc12)NC(=O)c1ccc2c(c1)OCO2	SENP7 inh 64.6, SENP8 block-2 53.2, SENP6 inh 59.2 | SENP8 conf inactive | SENP6 conf inactive | SENP7 confirm 83.1 | Casp3 SENP sel 67.0 | SENP luc ctr 67.9
CCCNc1ncnc2c1cnn2C1CCCCO1 (configuration not stated)	none (no result: Platelet DG rel, SENP7 inh, SENP8 block-2, SENP6 inh)
CCCc1cc(=O)n2c([nH]c3ccccc32)c1C#N	SENP6 inh 51.1 | SENP8 conf inactive | SENP6 conf inactive | SENP7 confirm 51.1 | Casp3 SENP sel 53.0 | SENP luc ctr inactive
O=C(/C=C/c1ccccc1)Nc1ccc2c(c1)OCCO2	SENP7 inh 75.0, SENP8 block-2 66.9, SENP6 inh 74.3 | SENP8 conf 74.0 | SENP6 conf 71.2 | SENP7 confirm 87.7 | Casp3 SENP sel 64.7 | SENP luc ctr 74.9
C=C(c1cn(C(C)=O)c2ccccc12)c1cn(C(C)=O)c2ccccc12	none (no result: Platelet DG rel, SENP7 inh, SENP8 block-2, SENP6 inh)
CCCc1ccc2oc(C(=O)N3CCC(C(N)=O)(N4CCCCC4)CC3)c(C)c2c1	none
O=C(OCc1nc2ccccc2s1)c1cccs1	SENP6 inh 74.0 | SENP8 conf 63.1 | SENP6 conf 69.7 | SENP7 confirm 84.3 | Casp3 SENP sel inactive | SENP luc ctr 63.7
Cc1cc(C)c(C#N)c(SCC(=O)c2ccccc2)n1	none
CN(C(=O)COc1ncnc2sccc12)C1CCCCC1	none (no result: Platelet DG rel)
CC(=O)Nc1ccc(Cl)cc1-c1ccccc1	none (no result: Platelet DG rel, SENP7 inh, SENP8 block-2, SENP6 inh)
Cc1ccnn1CC(=O)N/N=C/c1cccs1	none
Cc1noc(C)c1C(=O)Nc1nc2ccc(S(C)(=O)=O)cc2s1	SENP7 inh 62, SENP6 inh 66 | SENP8 conf 60 | SENP6 conf 56 | SENP7 confirm 85 | Casp3 SENP sel 85 | SENP luc ctr 62
